Laboratory results: the supplement of paper PMC6555819

These sequences were tested on RXRa DBDmut IVT, anti-RXR (DBD mutation: RXRa K156A/R161A, NR concentration 90 nM) (assay: PBM binding z-score (relative to random genomic background probes); higher = stronger binding; sequences stand for … in GC…GCGATTGACAGCGTAGAATGAAGG).
Outline: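 Regression normalization was applied to scanned fluorescence from custom Agilent 4×180K protein-binding microarrays. Before scanning, arrays were incubated 1 h with ligand-free nuclear receptor dimers, and binding was detected with antibodies against each partner (one per run). Binding z-scores use the random background probes as reference.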
GGAACGAGGGCATTCGAGTTGATAGCCTGGCGAT gave a PBM binding z-score of 3.31. In the case of CCTGCTAGGTCAATTGTCAGCTAAAGCAGCTCGC, the PBM binding z-score was 1.77. With ATCTCTAGGTAGAAGTTCAGTGAATCCCGAGGAT the PBM binding z-score was 0.251. With TCGAGTAGGTTAGGGGCATTCACAATGGCGTCGA the PBM binding z-score was 0.518. TCATATAGGTTATACAGGTGAAAGTCGGCATCTA gave a PBM binding z-score of 2.09. In the case of ACAGACAGGTGATGAAGGTAACTCACGCTATCAT, the PBM binding z-score was -0.0205. With CCTACTGGGCCCAAGGTCATTGATTCCAATGCTC the PBM binding z-score was 0.382. Sequence ACAGACAGGTGATGAAGGTAATTCAGGCTATCAT has a PBM binding z-score of -0.19. AGAACGAGGGCACGCTGACTTGATAGCAGAGTAG was tested, and the PBM binding z-score was 1.66. ATATCTAGGTAAAGATAGTTCAGTGAATGCAAAT showed a PBM binding z-score of 0.0845. GCTGCAAGGTCAGGTTGGTCAGCTAACGGGTACG gave a PBM binding z-score of 2.04. In the case of GTACCAAGGTGAATAGGTCGTTGTTGAGTAGGCG, the PBM binding z-score was 0.135. In the case of TAGCTTAGGTCAGATCGGGCCAGTATACGCTATA, the PBM binding z-score was -0.0319. Sequence GATACAGGGTCAGCTAGAGGCCGGAGTATGGAAA has a PBM binding z-score of 1.07. ATCTCTAGTTAAGACTCAGTTCAGTGAAGAACGC showed a PBM binding z-score of 0.575. Sequence GCTAGCAGGCCATTCGGGTCACTCAATGACGGGC has a PBM binding z-score of 0.641. In the case of AGCTCTAGGTAACCAAGTTCAGTGAATGCCGAAC, the PBM binding z-score was 0.428.
